# From PubChem BioAssay AID720697 (Broad Institute, 2013)
# Entries with a potency or affinity are not part of this list. Records with an inconclusive call do not appear. Active and inactive are the calls of the source.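 How the source made its calls: active means signal loss with fitted half-maximal concentration at or below twice the top valid tested dose in every test run; inconclusive means runs disagree, flat 30 to 70% signal loss, or poor fit; inactive means all runs flat, opposite direction, or potency beyond limit.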
# Assay: general mammalian cell viability loss – inhibitor set, cherry-pick, set 2, cytotoxicity control for miR-122 modulator project, dose response (AID 720697)
row,SMILES,outcome
1,COc1cccc(CNC(=O)C[C@H]2CC[C@@H]3[C@@H](COc4ccc(NC(C)=O)cc4C(=O)N3C)O2)c1,inactive
2,COCC(=O)Nc1ccc2c(c1)C(=O)N(C)[C@@H]1CC[C@@H](CC(=O)NCc3ccc(OC)cc3)O[C@H]1CO2,inactive
3,C[C@@H]1CN([C@@H](C)CO)C(=O)c2cccc(NC(=O)Nc3ccc4c(c3)OCO4)c2O[C@@H]1CN(C)Cc1ccc(Oc2ccccc2)cc1,inactive
4,CN1[C@@H](CO)[C@@H]2c3ccccc3N(C(=O)Nc3cc(F)ccc3F)C[C@@H]21,inactive
5,CCCNC(=O)Nc1ccc2c(c1)C(=O)N(C)[C@H]1CC[C@H](CC(=O)NC3CCC3)O[C@H]1CO2,inactive
6,CCCNC(=O)C[C@@H]1CC[C@H]2[C@@H](COc3ccc(NC(=O)c4ccc(C(F)(F)F)cc4)cc3C(=O)N2C)O1,inactive
7,CN(C)CCCN(C(=O)CCc1ccccc1)c1nc2ccc(Br)cc2s1,inactive
8,Cc1nnc(NC(=O)CSc2nc(C(C)C)nc3sc(C)c(C)c23)s1,inactive
9,Cc1cc(C)c2c(c1)/C(=C/C(=O)c1ccc(Br)s1)C(=O)N2,inactive
10,C/C=C/c1ccc([C@@H]2[C@@H](CO)N(S(C)(=O)=O)[C@H]2CN(C)C(=O)CC)cc1,inactive
11,Cc1cc(C)cc(NC(=O)Nc2ccc3c(c2)C(=O)N(C)[C@@H]2CC[C@H](CC(=O)O)O[C@@H]2CO3)c1,inactive
12,C[C@@H]1CN([C@@H](C)CO)S(=O)(=O)c2ccc(C#CC3(O)CCCC3)cc2O[C@@H]1CN(C)C(=O)c1cccnc1,inactive
